Records with an inconclusive call do not appear. Active and inactive are the calls of the source. Unless noted, calls come from the whole dose curve; as a rule, active = well fitted curve in the direction sought with a large enough effect in the repeat runs; inconclusive = weak or mixed curves; inactive = no such curve, though single readings can be large; an effect the other way counts as inactive or inconclusive.
What was measured:
[1] = qHTS assay to identify small molecule agonists of the TGF-beta/Smad signaling pathway - cell viability counter screen (AID 1346829); note: top concentration of the series differs between compounds; nearly all actives have a fitted effect of over 45% in size
Outline: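 Same-well cytotoxicity: CellTiter-Glo added after the 2 hr room-temperature beta-lactamase substrate step, luminescence measured 30 min later; cells had 5 hr of compound at 37 C.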

[2] = qHTS assay to identify small molecule agonists of the TGF-beta/Smad signaling pathway (AID 1346859; active = well fitted activation curve with a large enough effect in the signal ratio in the repeat runs, not every such curve was filed as active; the % refers to the signal ratio; note: series mostly up to about 77 µM)
Outline: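 Each well held 4,000 SBE-bla HEK 293T cells incubated overnight before compound addition; 5 hr later the cleavable FRET substrate went on for 2 hr at room temperature, and fluorescence was read at two emissions.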

[3] = Human pregnane X receptor (PXR) small molecule agonists, qHTS cell viability counter screen (AID 1346977); note: nearly all actives have a fitted effect of over 50% in size
Outline: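 Tox21 qHTS format; PXR-Luc HepG2, 2,000/well, charcoal-stripped FBS 5%. Cpd exposure 24hr. Read: CellTiter-Fluor fluorescence, multiplexed with luciferase.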

[4] = Caspase-3/7 induction in HepG2 cells by small molecules, qHTS assay (AID 1346978); note: nearly all actives have a fitted effect of over 15% in size
Outline: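 Wild-type HepG2 cells, 2,000/well, settled 5 hr at 37 C and 5% CO2, then compound-treated for 17 hr; caspase-3/7 activity read by luminescent Caspase-Glo 3/7 after 30 min at room temperature.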

[5] = Caspase-3/7 induction in CHO-K1 cells by small molecules, qHTS cell viability counter screen (AID 1346979); note: nearly all actives have a fitted effect of over 35% in size
Outline: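 CellTiter-Fluor viability check, qHTS format: wild-type CHO-K1, 16hr compound treatment, 1hr reagent incubation, fluorescence read.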

[6] = Caspase-3/7 induction in CHO-K1 cells by small molecules, qHTS assay (AID 1346980); note: nearly all actives have a fitted effect of over 15% in size
Outline: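 Wild-type CHO-K1 cells exposed to compounds for 17hr at 37 C, 5% CO2. Caspase-3/7 activity then measured by Caspase-Glo 3/7 luminescence after 30min at room temperature.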

[7] = Caspase-3/7 induction in HepG2 cells by small molecules, qHTS cell viability counter screen (AID 1346981); note: series mostly up to about 92 µM; nearly all actives have a fitted effect of over 30% in size
Outline: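 Multiplexed with the caspase-3/7 assay: HepG2 cells, 16 hr compound treatment, CellTiter-Fluor viability detection by fluorescence.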

[8] = target: Nuclear receptor subfamily 1 group I member 2 (Homo sapiens) (UniProt O75469); assay: Human pregnane X receptor (PXR) small molecule agonists, qHTS assay (AID 1346982); note: nearly all actives have a fitted effect of over 35% in size; note: potency is the fitted concentration of half-maximal effect
Nuclear receptor subfamily 1 group I member 2 (Homo sapiens), sequence (O75469 whole entry, looked up): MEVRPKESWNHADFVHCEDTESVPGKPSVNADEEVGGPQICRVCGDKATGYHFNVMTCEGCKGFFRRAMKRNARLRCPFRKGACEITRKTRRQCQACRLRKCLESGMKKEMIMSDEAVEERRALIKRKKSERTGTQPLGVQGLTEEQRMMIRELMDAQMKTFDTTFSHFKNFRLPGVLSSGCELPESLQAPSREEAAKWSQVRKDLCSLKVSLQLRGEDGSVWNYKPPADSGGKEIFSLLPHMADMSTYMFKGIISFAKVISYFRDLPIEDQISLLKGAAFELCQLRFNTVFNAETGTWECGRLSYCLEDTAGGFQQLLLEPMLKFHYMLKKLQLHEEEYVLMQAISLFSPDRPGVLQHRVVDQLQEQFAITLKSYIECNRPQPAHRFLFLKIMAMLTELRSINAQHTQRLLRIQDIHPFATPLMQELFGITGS
Outline: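 We seeded PXR-Luc HepG2 cells in assay medium containing 5% charcoal-stripped FBS, added compounds 5 hr later, incubated 24 hr, and read luminescence with ONE-Glo reagent.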

[9] = target: Nuclear receptor subfamily 1 group I member 2 (Homo sapiens) (UniProt O75469); assay: CYP3A4 induction through human pregnane X receptor (PXR) by small molecules, qHTS assay (AID 1346984); note: nearly all actives have a fitted effect of over 40% in size
Outline: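 qHTS, concentration-response format: HepG2 DPX-2 line, PXR/CYP3A4-luc. Exposure 24 h, 37C. Substrate Luciferin-IPA 3uM final, 3 h. Detection One-Glo, 30 min RT.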

[10] = target: Nuclear receptor subfamily 1 group I member 2 (Homo sapiens) (UniProt O75469); assay: Human pregnane X receptor (PXR) activation by small molecules, qHTS assay (AID 1346985); note: nearly all actives have a fitted effect of over 40% in size
Outline: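 DPX-2 cells (HepG2 co-transfected with a PXR response element and a CYP3A4-promoter luciferase construct) were seeded at 2,000 per well, rested 5 hr at 37C, then exposed to DMSO-dissolved compounds for 24 hr. Activation was read as luciferase luminescence.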

[11] = target: Cytochrome P450 2C19 (Homo sapiens) (UniProt P33261); assay: Cytochrome P450 Family 2 Subfamily C Member 19 (CYP2C19) small molecule antagonists: luciferase reporter qHTS assay (AID 1671197); note: nearly all actives have a fitted effect of over 65% in size; note: potency is the fitted concentration of half-maximal effect
Cytochrome P450 2C19 (Homo sapiens), sequence (P33261 whole entry, looked up): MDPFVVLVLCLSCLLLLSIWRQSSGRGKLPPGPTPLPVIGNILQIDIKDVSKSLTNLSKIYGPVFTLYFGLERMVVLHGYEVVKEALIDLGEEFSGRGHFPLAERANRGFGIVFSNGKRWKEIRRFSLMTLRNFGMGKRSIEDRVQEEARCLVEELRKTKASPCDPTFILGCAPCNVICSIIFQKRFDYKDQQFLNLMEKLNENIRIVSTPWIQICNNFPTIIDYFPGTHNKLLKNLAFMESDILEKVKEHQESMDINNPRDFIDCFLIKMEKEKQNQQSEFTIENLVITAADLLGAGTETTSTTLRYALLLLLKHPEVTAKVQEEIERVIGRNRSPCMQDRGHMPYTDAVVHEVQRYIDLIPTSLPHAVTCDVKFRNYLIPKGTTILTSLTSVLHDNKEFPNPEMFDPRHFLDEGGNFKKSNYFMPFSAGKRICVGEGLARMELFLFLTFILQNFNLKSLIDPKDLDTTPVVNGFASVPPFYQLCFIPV
Outline: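 Quantitative high-throughput screen of the Tox21 library using CYP2C19 with proluciferin substrate. Reaction: NADPH regeneration, 37C, 1 h, after 10 min compound preincubation at room temperature. Readout: luminescence.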

[12] = target: Voltage-gated inwardly rectifying potassium channel KCNH2 (Homo sapiens) (UniProt Q12809); assay: Human Ether-a-go-go-Related Gene (hERG) channel small molecule antagonists: fluorescence cell-based qHTS assay (AID 1671200);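 note: hERG-expressing U2OS cells given a thallium stimulus after FluxOR II dye loading; series mostly up to about 77 µM; nearly all actives have a fitted effect of over 50% in size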
Voltage-gated inwardly rectifying potassium channel KCNH2 (Homo sapiens), sequence (Q12809 whole entry, looked up): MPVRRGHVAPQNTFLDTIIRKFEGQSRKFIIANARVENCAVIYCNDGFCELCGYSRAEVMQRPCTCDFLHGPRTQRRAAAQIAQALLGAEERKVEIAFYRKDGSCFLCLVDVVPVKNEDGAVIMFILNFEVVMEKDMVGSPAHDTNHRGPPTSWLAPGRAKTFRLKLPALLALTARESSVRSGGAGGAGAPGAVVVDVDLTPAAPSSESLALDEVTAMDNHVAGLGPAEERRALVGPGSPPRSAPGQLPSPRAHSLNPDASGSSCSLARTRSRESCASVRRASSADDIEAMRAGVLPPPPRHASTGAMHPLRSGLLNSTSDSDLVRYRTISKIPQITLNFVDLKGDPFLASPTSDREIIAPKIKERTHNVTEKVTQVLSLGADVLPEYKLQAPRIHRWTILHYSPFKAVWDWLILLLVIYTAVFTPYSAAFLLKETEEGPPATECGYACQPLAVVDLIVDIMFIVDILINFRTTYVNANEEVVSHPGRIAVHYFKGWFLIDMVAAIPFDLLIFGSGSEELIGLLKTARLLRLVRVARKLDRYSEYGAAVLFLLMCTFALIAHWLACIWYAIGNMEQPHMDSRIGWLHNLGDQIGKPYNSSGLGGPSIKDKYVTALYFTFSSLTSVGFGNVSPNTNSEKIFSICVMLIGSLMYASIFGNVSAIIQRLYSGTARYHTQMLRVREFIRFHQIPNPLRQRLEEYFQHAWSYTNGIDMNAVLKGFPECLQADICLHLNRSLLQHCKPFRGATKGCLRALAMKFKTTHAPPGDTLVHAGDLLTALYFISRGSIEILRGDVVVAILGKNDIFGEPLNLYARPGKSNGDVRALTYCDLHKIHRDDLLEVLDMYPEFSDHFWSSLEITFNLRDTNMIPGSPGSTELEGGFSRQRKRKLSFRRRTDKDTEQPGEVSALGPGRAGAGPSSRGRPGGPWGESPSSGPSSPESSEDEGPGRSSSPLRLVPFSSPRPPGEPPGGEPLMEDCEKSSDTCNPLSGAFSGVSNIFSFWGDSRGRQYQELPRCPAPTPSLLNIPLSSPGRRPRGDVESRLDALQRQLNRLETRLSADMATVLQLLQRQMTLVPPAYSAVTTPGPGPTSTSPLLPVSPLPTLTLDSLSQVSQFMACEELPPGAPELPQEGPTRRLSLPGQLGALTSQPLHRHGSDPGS
Outline: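 Kinetic two-minute fluorescence traces, sampled at 1 s, were collected following thallium stimulus of U2OS cells (1000 per well) that had been cultured overnight at 37 C and loaded with FluxOR II.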

[13] = target: Cytochrome P450 3A4 (Homo sapiens) (UniProt P08684); assay: Cytochrome P450 Family 3 Subfamily A Member 4 (CYP3A4) small molecule antagonists: luciferase reporter qHTS assay (AID 1671201); note: nearly all actives have a fitted effect of over 50% in size; note: potency is the fitted concentration of half-maximal effect
Cytochrome P450 3A4 (Homo sapiens), sequence (P08684 whole entry, looked up): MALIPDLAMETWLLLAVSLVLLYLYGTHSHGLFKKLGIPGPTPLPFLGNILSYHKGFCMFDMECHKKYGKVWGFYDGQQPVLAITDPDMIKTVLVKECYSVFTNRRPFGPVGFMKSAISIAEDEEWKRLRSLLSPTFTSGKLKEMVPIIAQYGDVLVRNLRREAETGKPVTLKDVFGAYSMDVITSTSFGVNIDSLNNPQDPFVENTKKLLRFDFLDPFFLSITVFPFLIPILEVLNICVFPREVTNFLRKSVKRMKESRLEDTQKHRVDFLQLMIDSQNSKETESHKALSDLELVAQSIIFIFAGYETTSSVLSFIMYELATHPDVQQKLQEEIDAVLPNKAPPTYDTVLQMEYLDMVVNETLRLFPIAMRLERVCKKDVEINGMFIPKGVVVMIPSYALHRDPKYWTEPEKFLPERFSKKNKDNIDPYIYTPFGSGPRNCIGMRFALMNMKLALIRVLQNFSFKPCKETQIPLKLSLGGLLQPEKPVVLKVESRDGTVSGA
Outline: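 Proluciferin-to-luciferin conversion by CYP3A4, NADPH-regenerated, 1 h RT; luminescence read as RLU. Ketoconazole as control.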

[14] = target: Cytochrome P450 2D6 (Homo sapiens) (UniProt P10635); assay: Cytochrome P450 Family 2 Subfamily D Member 6 (CYP2D6) small molecule antagonists: luciferase reporter qHTS assay (AID 1671196); note: nearly all actives have a fitted effect of over 50% in size; note: potency is the fitted concentration of half-maximal effect
Cytochrome P450 2D6 (Homo sapiens), sequence (P10635 whole entry, looked up): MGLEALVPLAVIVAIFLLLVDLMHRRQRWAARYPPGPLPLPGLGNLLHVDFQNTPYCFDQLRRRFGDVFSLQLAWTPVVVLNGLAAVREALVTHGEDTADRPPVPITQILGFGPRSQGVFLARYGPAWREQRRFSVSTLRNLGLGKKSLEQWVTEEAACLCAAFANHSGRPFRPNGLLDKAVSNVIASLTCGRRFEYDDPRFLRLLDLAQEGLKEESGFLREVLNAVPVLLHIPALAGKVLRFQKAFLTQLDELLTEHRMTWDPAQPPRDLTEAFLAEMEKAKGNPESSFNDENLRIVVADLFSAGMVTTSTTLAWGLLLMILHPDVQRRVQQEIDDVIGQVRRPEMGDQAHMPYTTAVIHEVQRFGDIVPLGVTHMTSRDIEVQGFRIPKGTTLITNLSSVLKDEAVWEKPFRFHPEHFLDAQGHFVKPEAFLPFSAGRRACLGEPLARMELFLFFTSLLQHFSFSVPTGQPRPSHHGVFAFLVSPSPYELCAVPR
Outline: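 Luminescence (RLU), read 20 min after detection reagent, indicated CYP2D6 conversion of proluciferin to luciferin during a 1 h NADPH-dependent reaction at room temperature.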

[15] = target: Cytochrome P450 2C9 (Homo sapiens) (UniProt P11712); assay: Cytochrome P450 Family 2 Subfamily C Member 9 (CYP2C9) small molecule antagonists: luciferase reporter qHTS assay (AID 1671198); note: nearly all actives have a fitted effect of over 50% in size; note: potency is the fitted concentration of half-maximal effect
Cytochrome P450 2C9 (Homo sapiens), sequence (P11712 whole entry, looked up): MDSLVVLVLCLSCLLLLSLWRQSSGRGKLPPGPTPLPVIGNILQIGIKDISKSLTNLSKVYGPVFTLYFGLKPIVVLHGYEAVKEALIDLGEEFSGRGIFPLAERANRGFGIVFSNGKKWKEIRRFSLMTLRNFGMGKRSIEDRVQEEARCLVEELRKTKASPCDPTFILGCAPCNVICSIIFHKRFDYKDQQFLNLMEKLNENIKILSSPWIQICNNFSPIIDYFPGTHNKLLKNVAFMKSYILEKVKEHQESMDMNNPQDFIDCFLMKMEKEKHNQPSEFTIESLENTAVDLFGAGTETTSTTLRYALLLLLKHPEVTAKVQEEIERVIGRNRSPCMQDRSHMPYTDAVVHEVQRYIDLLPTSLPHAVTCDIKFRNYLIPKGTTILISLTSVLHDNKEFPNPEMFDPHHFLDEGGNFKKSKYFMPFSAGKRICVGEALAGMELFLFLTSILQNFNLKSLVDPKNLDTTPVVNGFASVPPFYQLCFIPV
Outline: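 P450-Glo proluciferin substrate with CYP2C9 enzyme; 10 min RT preincubation, then NADPH regeneration 1 h at 37C; luciferin detection reagent 20 min RT, luminescence in relative luminescence units.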

[16] = target: Cytochrome P450 1A2 (Homo sapiens) (UniProt P05177); assay: Cytochrome P450 Family 1 Subfamily A Member 2 (CYP1A2) small molecule antagonists: luciferase reporter qHTS assay (AID 1671199); note: nearly all actives have a fitted effect of over 50% in size; note: potency is the fitted concentration of half-maximal effect
Cytochrome P450 1A2 (Homo sapiens), sequence (P05177 whole entry, looked up): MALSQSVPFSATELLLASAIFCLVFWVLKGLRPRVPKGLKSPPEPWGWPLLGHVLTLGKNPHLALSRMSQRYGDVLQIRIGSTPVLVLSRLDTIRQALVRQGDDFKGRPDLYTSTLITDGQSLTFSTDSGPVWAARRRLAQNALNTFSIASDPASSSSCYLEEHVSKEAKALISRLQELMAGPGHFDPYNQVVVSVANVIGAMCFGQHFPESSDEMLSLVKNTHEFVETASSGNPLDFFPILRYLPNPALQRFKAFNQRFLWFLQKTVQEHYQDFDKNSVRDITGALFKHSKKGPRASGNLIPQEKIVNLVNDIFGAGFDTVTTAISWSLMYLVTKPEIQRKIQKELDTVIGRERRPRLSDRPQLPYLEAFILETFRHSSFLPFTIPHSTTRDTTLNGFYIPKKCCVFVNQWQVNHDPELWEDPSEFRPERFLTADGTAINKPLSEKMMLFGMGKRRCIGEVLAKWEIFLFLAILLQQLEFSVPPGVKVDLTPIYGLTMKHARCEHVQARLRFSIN
Outline: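 CYP1A2 turnover of a luminogenic substrate was quantified after 1 h with NADPH regeneration at room temperature. Furafylline served as positive control.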

[17] = target: Nuclear receptor subfamily 1 group I member 2 (Rattus norvegicus) (UniProt Q9R1A7); assay: Rat pregnane X receptor (rPXR) activation by small molecules, qHTS assay (AID 1346983); conditions: rPXR luciferase reporter cells, One-Glo luminescence, 24 h; max activation: hits give high values; note: nearly all actives have a fitted effect of over 20% in size
Nuclear receptor subfamily 1 group I member 2 (Rattus norvegicus), sequence (Q9R1A7 whole entry, looked up): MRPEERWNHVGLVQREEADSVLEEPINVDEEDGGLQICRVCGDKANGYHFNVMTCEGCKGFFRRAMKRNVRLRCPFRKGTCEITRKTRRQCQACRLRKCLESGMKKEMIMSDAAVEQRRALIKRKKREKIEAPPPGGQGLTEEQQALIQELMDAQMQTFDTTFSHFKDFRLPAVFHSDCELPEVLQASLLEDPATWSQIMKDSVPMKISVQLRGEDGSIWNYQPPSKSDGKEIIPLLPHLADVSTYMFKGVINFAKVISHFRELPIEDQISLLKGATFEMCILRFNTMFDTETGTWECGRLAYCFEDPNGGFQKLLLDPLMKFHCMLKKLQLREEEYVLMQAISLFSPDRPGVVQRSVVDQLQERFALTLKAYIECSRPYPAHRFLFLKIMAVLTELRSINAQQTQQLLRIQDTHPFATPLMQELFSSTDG
Outline: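 Cell-based rPXR activation assay: rPXR cells, 2,000 per well, rested 5hr at 37 C, then exposed to compounds in DMSO for 24 hr at 37 C. Luciferase activity read by One-Glo luminescence after 30 min at room temperature.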
% is set by controls: 0 for no effect and ±100 for the full control effect.

CCCCN=C(N)N=C(N)N
inactive: outcome [1] | outcome [2] | outcome [3] | outcome [4] | Potency [5] | outcome [6] | outcome [7] | Potency [8] | outcome [9] | outcome [10] | Potency [11] | Potency [12] | Potency [13]

C=CC(=O)OCCOCCOCC
inactive: outcome [1] | outcome [2] | outcome [3] | outcome [4] | outcome [6] | outcome [7] | Potency [8] | Potency [14] | Potency [11] | Potency [15] | Potency [16] | Potency [12] | Potency [13]

CC(C)C(C)C
inactive: outcome [1] | outcome [2] | outcome [3] | outcome [4] | Potency [5] | outcome [6] | outcome [7] | Potency [8] | Potency [14] | Potency [11] | Potency [15] | Potency [16] | Potency [12] | Potency [13]

CN(C)c1ccncc1
inactive: outcome [1] | outcome [2] | outcome [3] | outcome [4] | Potency [5] | outcome [6] | outcome [7] | Potency [8] | Potency [11] | Potency [15] | Potency [16] | Potency [12] | Potency [13]
active: Potency [14] 31.7 µM

CCOC(=O)[C@H](CCc1ccccc1)N[C@H]1CS[C@H](c2cccs2)CN(CC(=O)O)C1=O
inactive: outcome [1] | outcome [2] | outcome [3] | Potency [5] | outcome [6] | outcome [7] | Potency [8] | Potency [11] | Potency [15] | Potency [16] | Potency [12] | Potency [13]

Cc1cccc(N)n1
inactive: outcome [1] | outcome [2] | outcome [3] | outcome [4] | outcome [6] | outcome [7] | Potency [8]

Cc1cc(=O)oc2cc(O[C@@H]3SC[C@@H](O)[C@H](O)[C@H]3O)ccc12
inactive: outcome [1] | outcome [2] | outcome [3] | outcome [4] | Potency [5] | outcome [6] | outcome [7] | Potency [8] | Potency [14] | Potency [11] | Potency [16] | Potency [12] | Potency [13]

O=S(=O)(O)c1cc(I)c(O)c2ncccc12
inactive: outcome [1] | outcome [2] | outcome [3] | outcome [4] | Potency [5] | outcome [6] | outcome [7] | Potency [8] | outcome [9] | outcome [10] | Potency [14] | Potency [11] | Potency [16] | Potency [12] | Potency [13]

Nc1ccc(C(=O)NCC(=O)O)cc1
inactive: outcome [1] | outcome [2] | outcome [3] | outcome [4] | Potency [5] | outcome [6] | outcome [7] | Potency [8] | outcome [9] | outcome [10] | Potency [11] | Potency [15] | Potency [16] | Potency [12] | Potency [13]

CC(=O)c1ccc2ccc3ccccc3c2c1
active: Potency [8] 60.8 µM | Potency [11] 22.3 µM | Potency [15] 12.6 µM | Potency [16] 1.12 µM | Potency [13] 39.7 µM
inactive: outcome [1] | outcome [2] | outcome [3] | outcome [4] | outcome [6] | outcome [7] | Potency [14] | Potency [12]

CCOCCOCCOC(C)=O
inactive: outcome [1] | outcome [2] | outcome [3] | outcome [4] | Potency [5] | outcome [6] | outcome [7] | Potency [8] | Potency [14] | Potency [11] | Potency [15] | Potency [16] | Potency [12] | Potency [13]

COC(=O)c1cc(Cl)c(NC(C)=O)cc1OC
active: Potency [16] 2.45 µM
inactive: outcome [1] | outcome [2] | outcome [3] | outcome [4] | outcome [6] | outcome [7] | Potency [8] | Potency [14] | Potency [11] | Potency [15] | Potency [12] | Potency [13]

CCO/C=C1\N=C(c2ccccc2)OC1=O
inactive: outcome [1] | outcome [2] | outcome [3] | outcome [4] | Potency [5] | outcome [6] | outcome [7] | Potency [8] | Potency [12] | Potency [13]
active: Potency [11] 79.4 µM | Potency [16] 35.5 µM

CC(=O)OCC(=O)[C@@]1(O)CC[C@H]2[C@@H]3CCC4=CC(=O)C=C[C@]4(C)[C@H]3[C@@H](O)C[C@@]21C
inactive: outcome [1] | outcome [2] | outcome [3] | outcome [4] | outcome [6] | outcome [7] | Potency [8] | outcome [9] | outcome [10] | Potency [14] | Potency [11] | Potency [16] | Potency [12]

C/C=C(\C)C(=O)OC/C=C(\C)CCC=C(C)C
inactive: outcome [1] | outcome [2] | outcome [3] | outcome [4] | Potency [5] | outcome [6] | outcome [7] | Potency [8] | Potency [14] | Potency [11] | Potency [12] | Potency [13]

CC/C=C/CCCCCCCCCCOC(C)=O
inactive: outcome [1] | outcome [2] | outcome [3] | outcome [4] | Potency [5] | outcome [6] | outcome [7] | Potency [8] | Potency [14] | Potency [11] | Potency [15] | Potency [12] | Potency [13]

O=P(O)(O)C(O)(Cc1cccnc1)P(=O)(O)O
inactive: outcome [1] | outcome [2] | outcome [3] | outcome [4] | outcome [6] | outcome [7] | Potency [8] | max activation [17] -2.56% | outcome [9] | outcome [10] | Potency [14] | Potency [11] | Potency [15] | Potency [16] | Potency [12] | Potency [13]

O=Cc1ccccc1S(=O)(=O)O
inactive: outcome [1] | outcome [2] | outcome [3] | outcome [4] | Potency [5] | outcome [6] | outcome [7] | Potency [8] | Potency [14] | Potency [11] | Potency [16] | Potency [12] | Potency [13]

C[C@H]1COc2c(C3(N)CC3)c(F)cc3c(=O)c(C(=O)O)cn1c23
inactive: outcome [1] | outcome [2] | outcome [3] | outcome [4] | Potency [5] | outcome [6] | outcome [7] | Potency [8] | outcome [9] | outcome [10] | Potency [14] | Potency [11] | Potency [16] | Potency [12] | Potency [13]

CCCCC(CC)CCC(CC(C)C)OS(=O)(=O)O (stereo not given)
inactive: outcome [1] | outcome [2] | outcome [3] | outcome [4] | outcome [6] | outcome [7] | Potency [8] | max activation [17] -2.27% | outcome [9] | outcome [10] | Potency [14] | Potency [16] | Potency [12] | Potency [13]
active: Potency [15] 31.7 µM

— PubChem BioAssay (Tox21)
